Data taken from the antibiotic and cytotoxicity screens of Wong et al. (2023).
The campaign covered roughly 39,000 compounds. About 3,300 (8.5%) were called active. This excerpt belongs to a sample that is enriched for actives.

The compounds below were run on HepG2 (assay: cytotoxicity call (relative viability < 0.9)). Conditions: 10 µM.

SMILES	cytotoxicity call
COc1ccc(C#Cc2cnc3c(c2)C(=O)N([C@H](C)CO)C[C@H](C)[C@H](CN(C)S(=O)(=O)c2ccc(C#N)cc2)O3)cc1OC	inactive
CCS(=O)(=O)NCC[C@H]1CC[C@H](NC(=O)Cc2ccccn2)[C@@H](CO)O1	inactive
C[C@H]1CN([C@@H](C)CO)C(=O)Cc2cc(NC(=O)c3ccncc3)ccc2O[C@H]1CN(C)S(=O)(=O)c1ccc(Cl)cc1	inactive
C[C@H](CO)N1C[C@H](C)[C@H](CN(C)C(=O)c2ccccc2F)Oc2ncc(C#Cc3ccncc3)cc2C1=O	inactive
C[C@@H]1CCCCO[C@@H](CN(C)C(=O)C2CCCCC2)[C@H](C)CN([C@@H](C)CO)C(=O)c2cc(NC(=O)NC3CCCCC3)ccc2O1	inactive
O=C(O)c1ccc(N[C@@H]2O[C@H](CO)[C@@H](O)[C@@H]2O)cc1	inactive
COc1ccc(CN(C)C[C@H]2OCCCC[C@@H](C)Oc3ccc(NC(=O)Nc4c(C)noc4C)cc3C(=O)N([C@@H](C)CO)C[C@@H]2C)cc1	inactive
Cc1ccc(S(=O)(=O)N(C)C[C@H]2Oc3c(NS(=O)(=O)c4cccs4)cccc3C(=O)N([C@H](C)CO)C[C@@H]2C)cc1	inactive
CO[C@H]1O[C@H](CO)[C@@H](OC(=O)Nc2cccc(F)c2)[C@H](OC(=O)Nc2ccccc2-c2ccccc2)[C@H]1OC(=O)Nc1ccccc1-c1ccccc1	active
Cc1ccc(S(=O)(=O)N(C)C[C@H]2Oc3ccc(NS(C)(=O)=O)cc3CC(=O)N([C@H](C)CO)C[C@H]2C)cc1	inactive
CN(C)CCN1C[C@@H]2CN(C(=O)[C@H]3CCOC3)C[C@H]2C1=O	inactive
O=S(=O)(NCCCCN(C/C=C/c1ccc(F)cc1)C/C=C/c1ccc(F)cc1)c1cccc2cnccc12	active
CCS(=O)(=O)N1CC[C@]2(CC1)CN([C@H](CO)c1[nH]c3cc(ccc3c12)OC)S(=O)(=O)c1cn(cn1)C	inactive
Cn1c(=O)c(F)c(Nc2ccc(I)cc2F)c2c(=O)n(C[C@@H](O)CO)cnc21	active
C[C@@H]1CCCCO[C@@H](CN(C)C(=O)Nc2ccccc2)[C@@H](C)CN([C@H](C)CO)C(=O)c2cc(NC(=O)Nc3ccc(C(F)(F)F)cc3)ccc2O1	active
CN1N=C(C(N)=O)CCC1=O	inactive
O=C(O)Cc1ccc(O)c(O)c1	inactive
O=C1/C(=C/C=C/c2ccco2)CCC/C1=C\C=C\c1ccco1	inactive
CC(C)NC(=O)Nc1ccc2c(c1)C(=O)N([C@H](C)CO)C[C@@H](C)[C@H](CN(C)Cc1ccc(Oc3ccccc3)cc1)O2	inactive
C[C@@H]1CN([C@H](C)CO)C(=O)c2cc(NC(=O)Nc3cccc4ccccc34)ccc2O[C@@H]1CN(C)Cc1ccc(Oc2ccccc2)cc1	active
COc1ccc(S(=O)(=O)N(C)C[C@H]2Oc3ccc(N(C)C)cc3CC(=O)N([C@@H](C)CO)C[C@H]2C)cc1	inactive
COc1ccc(S(=O)(=O)Nc2ccc3c(c2)C(=O)N([C@@H](C)CO)C[C@H](C)[C@H](CN(C)C(=O)Nc2ccc(C(F)(F)F)cc2)OCCCC[C@H](C)O3)cc1	inactive
C[C@H]1CN([C@@H](C)CO)C(=O)c2cccc(NC(=O)c3ccc(-c4nccs4)cc3)c2O[C@H]1CN(C)C(=O)Nc1ccc(C(F)(F)F)cc1	inactive
S=C1NCN(Cc2ccncc2)CN1	inactive

SMILES	cytotoxicity call
CCOC(=O)C(C#N)C1=NCCC1 (stereo not drawn)	inactive
CC(C)C[C@@H]1NC(=O)[C@@H]2C[C@H](C(=O)NCCCCCCN(C)C)[C@H](c3cccc(OCCO)c3)N2C1=O	inactive
Cc1noc(C)c1NC(=O)Nc1ccc2c(c1)C(=O)N([C@H](C)CO)C[C@@H](C)[C@@H](CN(C)Cc1ccc(C(F)(F)F)cc1)OCCCC[C@@H](C)O2	inactive
O=C(Nc1ccc(-c2nc3cc(NC(=O)c4ccccc4[N+](=O)[O-])ccc3o2)cc1)c1ccccc1[N+](=O)[O-]	active
C[C@@H]1CN([C@@H](C)CO)C(=O)Cc2cc(NC(=O)Cc3ccccc3)ccc2O[C@@H]1CN(C)Cc1ccc(-c2ccccc2)cc1	active
C[C@H](CO)N1C[C@H](C)[C@H](CN(C)Cc2ccc(C(=O)Nc3ccccc3N)cc2)Oc2ccc(NC(=O)Nc3ccc(C(F)(F)F)cc3)cc2C1=O	active
C[C@@H]1CN([C@@H](C)CO)C(=O)c2cc(NC(=O)Nc3ccccc3)ccc2O[C@@H](C)CCCCO[C@H]1CN(C)CC1CCCCC1	inactive
C[C@H]1CN([C@@H](C)CO)C(=O)c2cccc(NS(=O)(=O)c3ccccc3)c2O[C@H]1CN(C)Cc1ccc(-c2ccccc2)cc1	inactive
NS(=O)(=O)c1ccc(C(=O)O)cc1 [listing 2 of 2 here]	inactive
C[C@@H]1CN([C@H](C)CO)C(=O)Cc2cc(NS(=O)(=O)c3ccc(F)cc3)ccc2O[C@@H]1CN(C)S(=O)(=O)c1cn(C)cn1	inactive
C[C@@H]1CN([C@@H](C)CO)C(=O)Cc2cc(NC(=O)c3ccncc3)ccc2O[C@@H]1CN(C)S(=O)(=O)c1ccccc1	active
Cc1noc(C)c1NC(=O)Nc1ccc2c(c1)C(=O)N([C@@H](C)CO)C[C@H](C)[C@@H](CN(C)Cc1ccc(Cl)c(Cl)c1)OCCCC[C@@H](C)O2	active
CN(CCOc1ccc(CC2SC(=O)NC2=O)cc1)c1ccccn1.O=C(O)C=CC(=O)O (stereo not drawn)	active
C[C@@H]1CN([C@@H](C)CO)C(=O)c2cc(NS(=O)(=O)c3cccs3)ccc2O[C@@H](C)CCCCO[C@@H]1CN(C)C(=O)Nc1ccc(C(F)(F)F)cc1	inactive
C[C@H](CO)N1C[C@H](C)[C@@H](CN(C)CC2CC2)Oc2ccc(NS(=O)(=O)c3cccs3)cc2CC1=O	inactive
CC(C)NC(=O)Nc1cccc2c1O[C@H](CN(C)Cc1ccc(C(=O)O)cc1)[C@H](C)CN([C@H](C)CO)C2=O	inactive
C[C@@H]1CN([C@H](C)CO)C(=O)c2cc(NS(=O)(=O)c3ccccc3)ccc2O[C@@H](C)CCCCO[C@H]1CN(C)C(=O)Nc1ccccc1	inactive
C[C@@H]1CCCCO[C@@H](CN(C)S(C)(=O)=O)[C@@H](C)CN([C@H](C)CO)C(=O)c2cc(NS(C)(=O)=O)ccc2O1	inactive
C[C@@H]1CN([C@H](C)CO)C(=O)Cc2cc(NC(=O)c3ccncc3)ccc2O[C@@H]1CN(C)S(=O)(=O)c1ccc(Cl)cc1	inactive
O=C(OCc1ccccc1)c1cccnc1	active
NS(=O)(=O)c1ccc(C(=O)O)cc1 [listing 1 of 2 here]	inactive
COc1ccc(S(=O)(=O)Nc2ccc3c(c2)C(=O)N([C@@H](C)CO)C[C@@H](C)[C@H](CN(C)C(=O)Nc2ccccc2)OCCCC[C@@H](C)O3)cc1	inactive
CC(C)C[C@H](NC(=O)[C@H](CCc1ccccc1)NC(=O)CN1CCOCC1)C(=O)N[C@@H](Cc1ccccc1)C(=O)N[C@@H](CC(C)C)C(=O)[C@@]1(C)CO1	active
C[C@@H]1CN([C@@H](C)CO)C(=O)c2cc(NC(=O)Nc3ccc4c(c3)OCO4)ccc2O[C@@H](C)CCCCO[C@H]1CN(C)Cc1ccc(C(F)(F)F)cc1	inactive
